For 8 molecules, activity, negative = inhibition, Potency and Z-AUC results are on record in PubChem BioAssay (NCATS).

Results filed as inconclusive are left out. Active and inactive are the calls of the source. Unless noted, calls follow the shape of the dose curve; as a rule, active = well fitted inhibition curve with a large enough effect; inconclusive = small, poorly fitted or top-dose-only effect; inactive = flat fitted curve, though single readings scatter.

A short description of test [1]: qHTS profiling for inhibitors of Plasmodium falciparum proliferation (AID 504749).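 As to activity, negative = inhibition: 0% = DMSO vehicle and full inhibition = artemisinin control.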 As to all read-outs here: nearly all actives have a fitted effect of over 60% in size. To be noted: P. falciparum in erythrocytes, SYBR Green DNA, 72 h; for activity, negative = inhibition: at 28.7 µM (top of the series). The procedure, abridged:
(§1)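 P. falciparum-infected erythrocytes (0.3% parasitemia, 2.5% hematocrit final) were exposed to compounds for 72 h at 37 C in 5% CO2, then lysed with SYBR Green buffer overnight at room temperature; parasite DNA fluorescence was normalized to artemisinin and DMSO controls.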
A general note: In qHTS, concentration-response curves come from the screen itself.

The test system of test [2] is 3D7. Described as above. To be noted: P. falciparum in erythrocytes, SYBR Green DNA, 72 h; series mostly up to 28.7 µM. The method, boiled down:
as §1

The subject of test [3] is 7G8. The test is described as above. To be noted: P. falciparum in erythrocytes, SYBR Green DNA, 72 h; series mostly up to 28.7 µM. The procedure, abridged: as §1
Test [4] deals with AA1029. The description is as above. The conditions noted are these: P. falciparum in erythrocytes, SYBR Green DNA, 72 h; series mostly up to 28.7 µM. The procedure, abridged: as §1
Test [5] relates to AS120. Described as above. To be noted: P. falciparum in erythrocytes, SYBR Green DNA, 72 h; series mostly up to 28.7 µM. The procedure, abridged:
as §1

In test [6] the test system is ATS189. The test is described as above. To be noted: P. falciparum in erythrocytes, SYBR Green DNA, 72 h; series mostly up to 28.7 µM. The procedure, abridged: as §1
Test [7] deals with ATS95. Described as above. The conditions noted are these: P. falciparum in erythrocytes, SYBR Green DNA, 72 h; series mostly up to 28.7 µM. The procedure, abridged: as §1
For test [8], the system named is C2A. The test is described as above. The conditions noted are these: P. falciparum in erythrocytes, SYBR Green DNA, 72 h; series mostly up to 28.7 µM. The method, boiled down:
as §1

Test [9] deals with CP185. The description is as above. To be noted: P. falciparum in erythrocytes, SYBR Green DNA, 72 h; series mostly up to 28.7 µM. The procedure, abridged:
as §1

For test [10], the system named is CP191. The test is described as above. The conditions noted are these: P. falciparum in erythrocytes, SYBR Green DNA, 72 h; series mostly up to 28.7 µM. The procedure, abridged:
as §1

Test [11] deals with CP192. Described as above. The conditions noted are these: P. falciparum in erythrocytes, SYBR Green DNA, 72 h; series mostly up to 28.7 µM. The procedure, abridged: as §1
For test [12], the system named is CP194. The description is as above. The conditions noted are these: P. falciparum in erythrocytes, SYBR Green DNA, 72 h; series mostly up to 28.7 µM. The procedure, abridged: as §1
Test [13] deals with CP201. Described as above. To be noted: P. falciparum in erythrocytes, SYBR Green DNA, 72 h; series mostly up to 28.7 µM. The method, boiled down:
as §1

Test [14] has as its system CP203. The description is as above. To be noted: P. falciparum in erythrocytes, SYBR Green DNA, 72 h; series mostly up to 28.7 µM. The procedure, abridged:
as §1

For test [15], the system named is CP211. The test is described as above. To be noted: P. falciparum in erythrocytes, SYBR Green DNA, 72 h; series mostly up to 28.7 µM. The method, boiled down: as §1
In test [16] the test system is CP215. The description is as above. The conditions noted are these: P. falciparum in erythrocytes, SYBR Green DNA, 72 h; series mostly up to 28.7 µM. The method, boiled down:
as §1

For test [17], the system named is CP217. The description is as above. The conditions noted are these: P. falciparum in erythrocytes, SYBR Green DNA, 72 h; series mostly up to 28.7 µM. The method, boiled down:
as §1

For test [18], the system named is CP237. The description is as above. The conditions noted are these: P. falciparum in erythrocytes, SYBR Green DNA, 72 h; series mostly up to 28.7 µM. The method, boiled down: as §1
Test [19] relates to CP238. The test is described as above. The conditions noted are these: P. falciparum in erythrocytes, SYBR Green DNA, 72 h; series mostly up to 28.7 µM. The method, boiled down:
as §1

The nature of test [20]: qHTS drug screen for cell cycle checkpoint inhibitors in PARPi-resistant BRCA-mutant ovarian cancer cell lines. (AID 1963452; calls by dose curve). To be noted: PEO1/OlaR viability, CellTiter-Glo luminescence, 96 h; for Z-AUC: stronger effect = lower value. The method, boiled down:
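PEO1, PEO4 and PEO1/OlaR ovarian cancer cells, 600 per well, exposed 96 h at 37C to a dilution series. Viability read by CellTiter-Glo luminescence, normalized to DMSO and empty wells; activity summarized as Z-AUC.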

[21] abbreviates: measured here: PEO1 parental Z-AUC.
Potency is read from the fitted curve at half-maximal effect.

Regarding `O=C(O)P(=O)(O)O`, the activity, negative = inhibition was 3.96% (inactive) in [1] (parasite line A) and -2.94% (inactive) in [1] (parasite line B). The Potency result in test [2], in test [3], in test [4], in test [5], in test [6] and in test [7] was “inactive” in each case. Besides, the Potency entry in [8], in test [9], in [10], in test [11], in test [12] and in test [13] was “inactive” each time. For the same molecule, the Potency result in test [14], in test [15], in [16], in test [17], in [18] and in [19] was “inactive” throughout.

As for `CCN1CCN(C(=O)N[C@@H](C(=O)N[C@@H]2C(=O)N3C(C(=O)O)=C(CSc4nnnn4C)CS[C@H]23)c2ccc(O)cc2)C(=O)C1=O`, the results for the Z-AUC in test [20], in [20] (setting [21]) and in test [20] (measured here: PEO4 Z-AUC) were 0.353 (inactive), 0.559 and 0.224, respectively.

As for `CCOC(=O)[C@H](CCc1ccccc1)N[C@@H](C)C(=O)N1[C@H](C(=O)O)C[C@@H]2CCC[C@@H]21`, the figures for the Z-AUC in [20], in [20] (setting [21]) and in test [20] (measured here: PEO4 Z-AUC) were -0.637 (inactive), -0.134 and -0.409, respectively.

In the case of `C[C@@H](O)[C@H]1C(=O)N2C(C(=O)O)=C(S[C@@H]3CN[C@H](CNS(N)(=O)=O)C3)[C@H](C)[C@H]12`, the Z-AUC in [20] is -0.121 (inactive); in [20] (setting [21]) it was 0.644; in test [20] (measured here: PEO4 Z-AUC), 0.433. Moreover, the values for the activity, negative = inhibition in test [1] (parasite line A) and in test [1] (parasite line B) were 0.841% (inactive) and 3.74% (inactive), respectively. The Potency entry in test [2], in test [3], in [4], in test [5], in [6] and in test [7] was “inactive” in each case. Further, the Potency result in test [8], in [9], in test [10], in test [11], in [12] and in test [13] was “inactive” in each case. Further, the Potency result in [14], in [15], in test [16], in test [17], in test [18] and in test [19] was “inactive” each time.

As to `Cc1ccc(-c2ncc(Cl)cc2-c2ccc(S(C)(=O)=O)cc2)cn1`, the Z-AUC in test [20] was 0.855 (inactive); in test [20] (setting [21]), 0.717; in test [20] (measured here: PEO4 Z-AUC) it was 0.912. For the same molecule, the Potency entry in [2], in test [11], in [12], in [13] and in [15] was “inactive” in each case. In [3], the Potency is 8.91 µM (active).

In the case of `O=c1[nH]c(=O)n([C@H]2C[C@H](O)[C@@H](CO)O2)cc1F`, in [20], the Potency was 0.245 µM (active). The values for the Z-AUC in [20] (setting [21]) and in [20] (measured here: PEO4 Z-AUC) were -1.95 and -1.41, respectively. Also, the activity, negative = inhibition was 0.388% (inactive) in test [1] (parasite line A) and -0.681% (inactive) in test [1] (parasite line B). Moreover, the Potency entry in [2], in [4], in [5], in test [6], in [7] and in [8] was “inactive” throughout. In addition, the Potency entry in test [9], in [10], in test [11], in [12], in test [13] and in test [14] was “inactive” throughout. Also, the Potency result in [15], in [16], in test [17], in test [18] and in test [19] was “inactive” in each case.

In the case of `Cc1cc(C)cc(OCC2CNC(=O)O2)c1` (configuration not stated), the activity, negative = inhibition in [1] (parasite line A) was -4.76% (inactive); in test [1] (parasite line B), 4.34% (inactive). The Potency entry in [2], in test [3], in test [4], in [5], in test [6] and in test [7] was “inactive” throughout. The Potency entry in test [8], in test [9], in test [10], in test [11], in test [12] and in test [13] was “inactive” each time. Besides, the Potency result in test [14], in test [15], in [16], in test [17], in test [18] and in test [19] was “inactive” each time.

Take `CCCCCN=C(N)N/N=C/c1c[nH]c2ccc(OC)cc12`: the results for the Z-AUC in test [20], in test [20] (setting [21]) and in [20] (measured here: PEO4 Z-AUC) were -0.801 (inactive), -1.05 and -1.17, respectively. In addition, the Potency in test [1] (parasite line A) was 8.91 µM (active); in test [1] (parasite line B), 12.6 µM (active); in [2], 8.91 µM (active); in test [3], 1 µM (active); in test [5] it was 10 µM (active); in test [6] it was 5.01 µM (active). Besides, the Potency is 7.94 µM (active) in test [10] and 5.01 µM (active) in test [18]. Moreover, in test [11], the Potency result was “inactive”.
